Experimental findings from ChEMBL document CHEMBL2218924, “A broad activity screen in support of a chemogenomic map for kinase signalling research and drug discovery” (Biochem J, 2013) are described below.

The target of assay [1] is Focal adhesion kinase 1 (Homo sapiens) (UniProt Q05397). The following applies: at 10 µM.
Assay [2] has as its target Fibroblast growth factor receptor 1 (Homo sapiens) (UniProt P11362). The following applies: at 1 µM.
Assay [3] has the same target. The following applies: at 10 µM.
Assay [4] has as its target Fibroblast growth factor receptor 2 (Homo sapiens) (UniProt P21802). The following applies: at 1 µM.
Assay [5] shares this target. The following applies: at 10 µM.
Assay [6] concerns the target Fibroblast growth factor receptor 3 (Homo sapiens) (UniProt P22607). The following applies: at 1 µM.
Assay [7] shares this target. The following applies: at 10 µM.
Assay [8] deals with Tyrosine-protein kinase Fgr (Homo sapiens) (UniProt P09769). The following applies: at 1 µM.
For assay [9] the target is unchanged. The following applies: at 10 µM.
Assay [10] deals with Receptor-type tyrosine-protein kinase FLT3 (Homo sapiens) (UniProt P36888). The following applies: at 1 µM.
For assay [11] the target is unchanged. The following applies: at 10 µM.
The target in assay [12] is Fibroblast growth factor receptor 4 (Homo sapiens) (UniProt P22455). The following applies: at 1 µM.
Assay [13] shares this target. The following applies: at 10 µM.
For assay [14], the target named is Tyrosine-protein kinase Fer (Homo sapiens) (UniProt P16591). The following applies: at 1 µM.
For assay [15] the target is unchanged. The following applies: at 10 µM.
Assay [16] concerns the target Tyrosine-protein kinase Fes/Fps (Homo sapiens) (UniProt P07332). The following applies: at 1 µM.
The target is the same in assay [17]. The following applies: at 10 µM.
Assay [18] concerns the target Vascular endothelial growth factor receptor 1 (Homo sapiens) (UniProt P17948). The following applies: at 1 µM.
The target is the same in assay [19]. The following applies: at 10 µM.
Assay [20] concerns the target Vascular endothelial growth factor receptor 3 (Homo sapiens) (UniProt P35916). The following applies: at 1 µM.

Chain of Focal adhesion kinase 1 (Homo sapiens) (Q05397 2-1052 limits assumed): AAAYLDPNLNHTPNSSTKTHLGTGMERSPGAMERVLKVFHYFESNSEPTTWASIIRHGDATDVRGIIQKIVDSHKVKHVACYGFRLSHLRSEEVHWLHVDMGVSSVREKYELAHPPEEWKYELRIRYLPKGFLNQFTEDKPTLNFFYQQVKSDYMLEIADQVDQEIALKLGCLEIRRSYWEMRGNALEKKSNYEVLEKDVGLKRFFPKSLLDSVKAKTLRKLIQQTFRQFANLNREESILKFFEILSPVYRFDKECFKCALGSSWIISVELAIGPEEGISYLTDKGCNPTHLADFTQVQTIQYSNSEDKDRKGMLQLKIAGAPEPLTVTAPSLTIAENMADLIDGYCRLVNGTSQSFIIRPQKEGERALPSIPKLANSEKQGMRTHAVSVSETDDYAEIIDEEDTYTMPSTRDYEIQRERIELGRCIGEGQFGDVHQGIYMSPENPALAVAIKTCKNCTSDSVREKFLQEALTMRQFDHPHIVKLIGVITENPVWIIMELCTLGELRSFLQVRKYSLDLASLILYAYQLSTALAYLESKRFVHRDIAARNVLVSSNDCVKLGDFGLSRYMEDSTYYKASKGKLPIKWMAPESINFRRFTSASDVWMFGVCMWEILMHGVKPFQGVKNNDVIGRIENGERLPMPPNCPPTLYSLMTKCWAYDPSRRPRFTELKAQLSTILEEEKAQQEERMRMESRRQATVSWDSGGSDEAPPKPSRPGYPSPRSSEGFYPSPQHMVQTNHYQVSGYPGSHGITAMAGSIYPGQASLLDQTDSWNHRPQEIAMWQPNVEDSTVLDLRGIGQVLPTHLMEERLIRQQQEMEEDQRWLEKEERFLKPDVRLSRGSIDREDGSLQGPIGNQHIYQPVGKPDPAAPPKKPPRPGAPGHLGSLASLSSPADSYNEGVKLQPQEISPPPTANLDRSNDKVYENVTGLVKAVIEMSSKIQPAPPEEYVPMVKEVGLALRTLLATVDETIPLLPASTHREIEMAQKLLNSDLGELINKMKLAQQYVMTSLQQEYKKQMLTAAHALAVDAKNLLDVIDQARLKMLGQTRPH
Chain of Tyrosine-protein kinase Fes/Fps (Homo sapiens) (P07332 whole entry): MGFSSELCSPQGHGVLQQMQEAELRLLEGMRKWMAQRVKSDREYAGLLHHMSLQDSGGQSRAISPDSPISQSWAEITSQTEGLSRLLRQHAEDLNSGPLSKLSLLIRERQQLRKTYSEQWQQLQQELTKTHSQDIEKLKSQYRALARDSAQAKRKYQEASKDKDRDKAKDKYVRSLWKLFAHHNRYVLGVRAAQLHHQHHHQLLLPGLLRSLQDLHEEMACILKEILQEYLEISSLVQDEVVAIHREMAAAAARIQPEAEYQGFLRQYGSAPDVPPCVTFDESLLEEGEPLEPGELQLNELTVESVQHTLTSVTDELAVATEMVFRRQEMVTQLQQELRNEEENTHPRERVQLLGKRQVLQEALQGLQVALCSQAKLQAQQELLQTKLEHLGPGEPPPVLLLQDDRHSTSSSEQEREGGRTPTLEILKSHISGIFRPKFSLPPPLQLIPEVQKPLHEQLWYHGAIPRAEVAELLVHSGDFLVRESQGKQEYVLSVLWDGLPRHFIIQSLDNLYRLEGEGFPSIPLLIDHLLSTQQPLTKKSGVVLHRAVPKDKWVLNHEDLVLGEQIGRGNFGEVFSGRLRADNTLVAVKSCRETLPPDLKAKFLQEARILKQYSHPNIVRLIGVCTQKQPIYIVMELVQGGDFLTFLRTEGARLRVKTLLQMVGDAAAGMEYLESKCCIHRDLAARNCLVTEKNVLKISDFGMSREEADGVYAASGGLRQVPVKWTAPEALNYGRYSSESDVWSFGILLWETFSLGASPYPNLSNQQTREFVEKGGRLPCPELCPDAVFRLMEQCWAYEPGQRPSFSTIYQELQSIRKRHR
Chain of Vascular endothelial growth factor receptor 1 (Homo sapiens) (P17948 whole entry): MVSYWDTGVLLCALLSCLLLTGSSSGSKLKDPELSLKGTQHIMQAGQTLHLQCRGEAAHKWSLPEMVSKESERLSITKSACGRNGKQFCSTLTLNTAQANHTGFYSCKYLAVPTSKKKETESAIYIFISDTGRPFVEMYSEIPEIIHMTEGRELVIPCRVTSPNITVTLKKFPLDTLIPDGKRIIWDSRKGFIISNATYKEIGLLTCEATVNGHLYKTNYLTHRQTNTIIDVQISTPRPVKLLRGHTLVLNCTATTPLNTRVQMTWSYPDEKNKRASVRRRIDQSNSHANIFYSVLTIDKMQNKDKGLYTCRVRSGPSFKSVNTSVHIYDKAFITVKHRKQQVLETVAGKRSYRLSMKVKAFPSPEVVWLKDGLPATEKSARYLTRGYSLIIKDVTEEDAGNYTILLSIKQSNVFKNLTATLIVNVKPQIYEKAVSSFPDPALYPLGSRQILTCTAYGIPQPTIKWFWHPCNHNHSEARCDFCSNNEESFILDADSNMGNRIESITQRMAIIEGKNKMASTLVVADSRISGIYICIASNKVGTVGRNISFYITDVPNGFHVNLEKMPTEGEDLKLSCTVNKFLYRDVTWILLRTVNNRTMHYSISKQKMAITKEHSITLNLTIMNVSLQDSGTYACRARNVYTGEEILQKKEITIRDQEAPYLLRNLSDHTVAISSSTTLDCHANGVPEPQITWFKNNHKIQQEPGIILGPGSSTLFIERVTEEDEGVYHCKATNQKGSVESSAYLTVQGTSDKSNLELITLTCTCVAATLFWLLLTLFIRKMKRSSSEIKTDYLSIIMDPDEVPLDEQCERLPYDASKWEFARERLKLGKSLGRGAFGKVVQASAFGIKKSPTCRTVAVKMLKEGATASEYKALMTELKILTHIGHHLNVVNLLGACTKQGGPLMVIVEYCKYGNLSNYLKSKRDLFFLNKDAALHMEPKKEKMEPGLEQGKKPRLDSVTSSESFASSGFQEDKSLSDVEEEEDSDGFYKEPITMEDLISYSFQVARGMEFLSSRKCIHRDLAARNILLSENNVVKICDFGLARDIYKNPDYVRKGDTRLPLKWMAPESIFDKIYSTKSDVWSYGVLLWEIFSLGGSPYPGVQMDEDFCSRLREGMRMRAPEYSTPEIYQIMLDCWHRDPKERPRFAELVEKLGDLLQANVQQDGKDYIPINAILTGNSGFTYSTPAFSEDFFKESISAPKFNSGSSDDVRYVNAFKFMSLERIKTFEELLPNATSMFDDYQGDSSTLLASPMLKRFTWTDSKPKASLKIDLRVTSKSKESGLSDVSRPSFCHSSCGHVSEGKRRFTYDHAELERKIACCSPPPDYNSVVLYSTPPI
Chain of Fibroblast growth factor receptor 3 (Homo sapiens) (P22607 23-806 limits assumed): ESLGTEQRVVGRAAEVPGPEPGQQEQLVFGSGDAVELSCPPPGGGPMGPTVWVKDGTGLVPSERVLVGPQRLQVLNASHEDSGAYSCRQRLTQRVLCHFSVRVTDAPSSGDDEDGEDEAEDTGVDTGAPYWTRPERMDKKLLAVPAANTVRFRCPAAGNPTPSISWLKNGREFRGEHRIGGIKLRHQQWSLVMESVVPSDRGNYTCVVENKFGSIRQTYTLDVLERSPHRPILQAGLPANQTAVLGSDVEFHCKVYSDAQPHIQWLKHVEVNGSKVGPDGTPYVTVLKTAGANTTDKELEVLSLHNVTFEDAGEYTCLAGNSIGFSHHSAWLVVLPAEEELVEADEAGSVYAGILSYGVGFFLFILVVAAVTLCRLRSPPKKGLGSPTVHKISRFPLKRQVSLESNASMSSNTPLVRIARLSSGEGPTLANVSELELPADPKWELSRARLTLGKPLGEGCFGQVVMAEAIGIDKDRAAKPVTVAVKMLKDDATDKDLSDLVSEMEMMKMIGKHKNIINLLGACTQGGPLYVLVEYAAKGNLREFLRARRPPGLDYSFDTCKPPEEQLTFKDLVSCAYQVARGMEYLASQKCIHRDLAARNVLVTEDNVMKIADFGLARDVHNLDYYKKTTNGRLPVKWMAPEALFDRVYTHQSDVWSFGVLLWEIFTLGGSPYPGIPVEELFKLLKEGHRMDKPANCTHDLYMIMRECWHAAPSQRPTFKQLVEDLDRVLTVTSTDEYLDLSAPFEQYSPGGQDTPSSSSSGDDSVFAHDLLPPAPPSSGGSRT
Chain of Fibroblast growth factor receptor 4 (Homo sapiens) (P22455 22-802 limits assumed): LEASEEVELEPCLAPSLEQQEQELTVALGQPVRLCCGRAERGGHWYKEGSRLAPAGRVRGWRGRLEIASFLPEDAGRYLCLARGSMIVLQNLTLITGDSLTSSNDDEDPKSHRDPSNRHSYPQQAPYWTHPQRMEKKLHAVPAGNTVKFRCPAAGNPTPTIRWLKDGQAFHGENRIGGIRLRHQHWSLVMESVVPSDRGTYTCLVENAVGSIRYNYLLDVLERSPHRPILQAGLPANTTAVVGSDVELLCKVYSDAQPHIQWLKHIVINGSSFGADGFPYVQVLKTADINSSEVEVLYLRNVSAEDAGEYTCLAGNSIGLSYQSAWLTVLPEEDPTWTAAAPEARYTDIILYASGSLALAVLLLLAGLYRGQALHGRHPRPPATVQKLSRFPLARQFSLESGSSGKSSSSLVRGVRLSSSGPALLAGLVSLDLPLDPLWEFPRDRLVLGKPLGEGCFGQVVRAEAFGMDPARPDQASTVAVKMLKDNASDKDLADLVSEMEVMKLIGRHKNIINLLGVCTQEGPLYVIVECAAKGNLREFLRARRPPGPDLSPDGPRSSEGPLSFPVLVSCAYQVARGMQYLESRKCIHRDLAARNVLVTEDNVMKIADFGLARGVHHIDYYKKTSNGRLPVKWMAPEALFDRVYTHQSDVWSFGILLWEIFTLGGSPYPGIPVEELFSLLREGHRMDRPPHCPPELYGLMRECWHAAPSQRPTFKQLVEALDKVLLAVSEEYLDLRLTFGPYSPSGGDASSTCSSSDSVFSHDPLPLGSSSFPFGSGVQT

For the compound `COc1ccc2c(c1)/C(=C/c1cnc[nH]1)C(=O)N2`, the residual activity is 25% in assay [1]; 65% in [2]; 3% in assay [3]; 53% in [4]; 12% in assay [5]; 61% in assay [6]. The residual activity came out at 14% in assay [7]; 69% in assay [8]; 16% in assay [9]; 10% in assay [10]; 0% in assay [11].

With `O=C1c2ccccc2-c2nc3nnnn3nc21`, the residual activity is 113% in assay [2]; 81% in assay [3]; 118% in assay [4]; 135% in assay [5]; 125% in [6]; 132% in assay [7]. Moreover, the residual activity amounted to 118% in assay [12]; 106% in assay [13]; 112% in assay [14]; 103% in [15]; 104% in [8]; 78% in [9]. The residual activity was found to be 103% in [10] and 78% in [11].

Regarding `COc1ccc2c(c[n+](C)c3c4cc5c(cc4ccc23)OCO5)c1OC`, the residual activity is 93% in assay [1]; 85% in assay [2]; 44% in [3]; 57% in assay [7]; 100% in [13]; 80% in [15]. The residual activity was 121% in [16]; 76% in assay [17]; 77% in [9]; 96% in assay [18]; 47% in assay [19]; 92% in [10]. Further, the residual activity in assay [11] came out at 75%; in assay [20] it was 85%.

On to `CCc1nc(-c2ccc(OC)cc2)[nH]c1-c1ccncc1`, for which the residual activity was 81% in assay [1]; 104% in assay [2]; 80% in assay [3]; 121% in assay [4]; 124% in assay [7]; 102% in assay [12]. Also, the residual activity came out at 109% in assay [13]; 104% in assay [14]; 101% in assay [15]; 109% in assay [16]; 105% in [17]; 111% in assay [8]. In addition, the values for the residual activity in assay [9] and in assay [20] were 102% and 100%, respectively.

As for `O=c1[nH]c2ccccc2n1C1CCN(Cc2ccc(-c3nc4cc5[nH]cnc5cc4nc3-c3ccccc3)cc2)CC1`, the residual activity came out at 87% in assay [1]; 112% in assay [2]; 38% in assay [3]; 111% in [4]; 78% in assay [5]; 115% in [6]. For the same compound, the residual activity in assay [7] amounted to 99%; in assay [12], 111%; in assay [13], 88%; in assay [14] it was 112%; in assay [15], 99%; in assay [16] it was 120%. Moreover, the residual activity was 97% in assay [17]; 107% in assay [8]; 83% in assay [9]; 103% in [18]; 86% in assay [19]; 95% in assay [10]. The residual activity stood at 38% in assay [11] and 100% in assay [20].

Consider `O=C1Nc2ccc3ncsc3c2/C1=C/c1c[nH]cn1`, for which the residual activity in assay [1] is 13%; in assay [2], 9%; in assay [3], 1%; in assay [4] it was 18%; in [5], 3%; in assay [6] it was 19%. Also, the residual activity was found to be 9% in assay [7]; 112% in [12]; 84% in [13]; 40% in [15]; 62% in assay [16]; 15% in assay [17]. For the same compound, the residual activity in assay [8] was found to be 47%; in assay [9], 15%; in assay [18], 1%; in [19] it was 0%; in assay [10], 1%; in assay [11], 0%. The residual activity in [20] was 0%.

Consider `C[S+]([O-])c1ccc(-c2nc(-c3ccc(F)cc3)c(-c3ccncc3)[nH]2)cc1` (stereo not given), for which the residual activity in assay [1] was 115%; in assay [2] it was 142%; in assay [3] it was 90%; in [4], 99%; in assay [5], 81%; in assay [6], 115%. Further, the residual activity in assay [7] is 99%; in assay [12], 110%; in assay [13], 97%; in [14], 107%; in assay [15] it was 109%; in assay [16], 112%. The residual activity was 105% in assay [17]; 87% in assay [8]; 51% in assay [9]; 101% in [18]; 39% in [19]; 82% in assay [11]. Besides, the residual activity in assay [20] worked out at 93%.

Take `O=C1NC(=O)c2c1c1c3ccccc3n3c1c1c2c2ccccc2n1C1CCC3O1`: the residual activity worked out at 72% in assay [2]; 41% in [3]; 83% in assay [4]; 78% in assay [5]; 82% in assay [6]; 92% in assay [7]. In addition, the residual activity in assay [14] is 33%; in [15] it was 20%; in assay [16], 90%; in assay [17], 99%; in assay [18] it was 7%; in [19], 4%. Moreover, the residual activity in assay [10] is 24%; in [11] it was 3%; in assay [20], 0%.

Take `CCn1cnc2c(Nc3cccc(Cl)c3)nc(N[C@@H]3CCCC[C@@H]3N)nc21`: the residual activity came out at 12% in assay [1]; 76% in assay [2]; 11% in [3]; 34% in assay [5]; 113% in [6]; 53% in assay [7]. Also, the residual activity in [12] was determined as 118%; in assay [13] it was 79%; in assay [14], 85%; in assay [15], 39%; in assay [16], 55%; in assay [17], 9%. Further, the residual activity in assay [8] came to 18%; in assay [9], 3%; in [18], 63%; in [19], 15%; in [10] it was 18%; in assay [11], 1%. Also, the residual activity in assay [20] turned out to be 50%.

One may read the residual activity as the signal under treatment as a percentage of the control signal.
